Screening data (PubChem)
Shown are actives, neighbours in structure and some others; about 4.2% of the full set was active somewhere.
S1P4 antagonist = S1P4 receptor antagonists, primary screen, cell-based | Sphingosine 1-phosphate receptor 4 (Homo sapiens), O95977 | actives 0.26% (n = 220,000) | inhibition, % at 4.98 µM | AID 1510, 2009 | S1P4-expressing cells, antagonist mode, reporter read-out; in the data active means inhibition above about 29%
Target sequence (O95977 whole entry, looked up): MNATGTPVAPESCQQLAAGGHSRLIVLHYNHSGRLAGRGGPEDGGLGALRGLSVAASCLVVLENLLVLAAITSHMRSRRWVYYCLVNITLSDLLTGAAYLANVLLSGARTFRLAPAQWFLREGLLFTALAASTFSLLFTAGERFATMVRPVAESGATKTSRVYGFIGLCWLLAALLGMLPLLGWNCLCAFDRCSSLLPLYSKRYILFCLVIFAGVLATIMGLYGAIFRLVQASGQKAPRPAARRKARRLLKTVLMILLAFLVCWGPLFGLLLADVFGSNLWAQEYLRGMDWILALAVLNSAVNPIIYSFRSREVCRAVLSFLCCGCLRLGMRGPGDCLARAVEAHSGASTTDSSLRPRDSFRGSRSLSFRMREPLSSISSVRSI
S1P4 ag = S1P4 receptor agonists, primary screen, cell-based. Sphingosine 1-phosphate receptor 4 (Homo sapiens), O95977. S1P4-expressing cell line, agonist reporter assay. activation, % at 4.98 µM. actives 0.35% (n = 220,000); in the data active means activation above about 11%
CHOP inhibitor = inhibitors of CHOP promoter induction, primary screen, cell-based, unfolded protein response, luciferase reporter. CHO-K1 CHOP-promoter luciferase, tunicamycin-induced, 15-18 h. inhibition, % at 10 µM. actives 3.8% (n = 220,000);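 active means compounds that reduced the stress-induced luciferase reporter signal by more than about 70% of percent inhibition, limit read from the data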
Hsp70 act = Hsp70 transcriptional activators, primary screen, cell-based, HeLa, Hsp70 promoter luciferase, luminescence, 10 µM; HeLa Hsp70 promoter luciferase reporter; scaled: vehicle 0, proteasome-inhibitor control 100%; activation, % at 10 µM; actives 0.04% (n = 200,000);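 active means activation above the mean across all tested compounds plus 3 SD, cutoff set per campaign, cut at about 5.5% in these data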
Of the large screens only hits and unclear results are named; the others gave an inactive call.

O=C(CSc1nnc(-c2ccccc2)c(-c2ccccc2)n1)Nc1ncc(Cl)cc1Cl	none
CCCCN(CC)S(=O)(=O)c1ccc(C(=O)N=c2sc3cc(NC(C)=O)ccc3n2C)cc1	none
CCCCOc1ccc(/C=C/C(=O)Nc2ccc([N+](=O)[O-])cc2C)cc1	CHOP inhibitor 79.6
c1ccc(-c2nnc(SCc3nnc(-c4cccs4)o3)o2)cc1	none
O=C(CSc1ccc(Cl)cc1)Nc1cccc(-c2nc3ncccc3o2)c1	CHOP inhibitor 72.9
COc1cc(/C=C/C2=NC(=O)C(C)(C)O2)ccc1O	none
Cc1cc(C(=O)Nc2cnc3ccccc3c2)ccc1[N+](=O)[O-]	none
COc1ccc(CCn2c(C)ccc2C)cc1OC	none
Cc1ccc2nc(SCc3ccc([N+](=O)[O-])cc3)nc(C)c2c1	CHOP inhibitor 75.2
CCOc1ccc(-n2c(=O)c3c4c(sc3n(CC(=O)NCc3ccco3)c2=O)CCC4)cc1	CHOP inhibitor 70
O=[N+]([O-])c1cc(Cl)c2cccnc2c1O	none
Clc1ccc(OCc2nnc(SCc3nnc(-c4ccccc4)o3)o2)c(Cl)c1	CHOP inhibitor 77
O=C(COc1cccc(Br)c1)N/N=C1\CCCc2ccccc21	CHOP inhibitor 75
Cc1cc(Br)ccc1NC(=O)CN1C(=O)C2C3CC(c4ccccc4)C(C3)C2C1=O (stereo unspecified)	CHOP inhibitor 85
Cc1nnc(SCc2nc(N)nc(Nc3ccccc3)n2)s1	none
COC(=O)c1c(NC(=O)c2nn(C)cc2Cl)sc2c1CCCC2	CHOP inhibitor 74.2
O=C1Nc2ccc(Br)cc2C1(O)Cc1ccccn1 (stereo unspecified)	none
O=C(/C=C/c1ccc([N+](=O)[O-])cc1)NCc1ccccn1	none
CCOC(=O)c1c(C)[nH]c(C)c1C(=O)CSc1nnnn1-c1ccccc1	none
Cc1ccc(C(=O)NCCNc2nc3cc(C)c(C)cc3cc2C)cc1	none
O=S(=O)(c1cc(Cl)cc(Cl)c1)N1CCCC1c1nc2ccccc2s1 (stereo unspecified)	CHOP inhibitor 70.2
Cc1ccc(NC(=O)CSc2ccccc2NC(=O)c2cccc(Cl)c2)cc1Cl	none
Cc1ccc(NC(=O)CSc2ccc(-c3ccco3)nn2)cc1	CHOP inhibitor 74.4
C/C(=C/CCC(C)[C@H]1CC[C@@]2(C)C3=C(CC[C@]12C)[C@@]1(C)CCC(=O)C(C)(C)[C@@H]1CC3)C(=O)O (stereo partly specified)	CHOP inhibitor 74
Cc1cccc(Nc2ncnc(N)c2[N+](=O)[O-])n1	none
O=C(NC12CC3CC(CC(C3)C1)C2)c1ccccc1O	CHOP inhibitor 77.0
COc1cc(/C=c2\s/c(=C(/C#N)C(=O)N3CCCC3)n(-c3ccccc3)c2=O)ccc1O	CHOP inhibitor 94.7
COc1cc(-c2cc(C(=O)Nc3ccc(S(=O)(=O)NCc4ccco4)cc3)c3ccccc3n2)cc(OC)c1OC	CHOP inhibitor 79
CC(=O)c1ccc(N2CCN(C(=O)C3CCC3)CC2)cc1	none
C=CCSC(=S)NC1CCS(=O)(=O)C1 (stereo unspecified)	CHOP inhibitor 70.4
C=C(C)C1CC=C(C)/C(=N\NC(=O)CCC(=O)Nc2ccc(C)c(C)c2)C1 (stereo unspecified)	CHOP inhibitor 77.4 (no result: Hsp70 act)
CC(C)(C)C(=O)NC(=S)NNC(=O)c1ccc(Cl)cc1Cl	CHOP inhibitor 92
Cc1cc(=O)oc2cc(OCC(O)CN3CCc4ccccc4C3)ccc12 (stereo unspecified)	none
Cc1cc2nc(SCC(=O)Nc3nonc3C)c3c(c2cc1C)CCCC3	none
O=[N+]([O-])c1cccnc1NCCNc1ncc(C(F)(F)F)cc1Cl	CHOP inhibitor 75.0
COc1ccc(CNC(=O)C2CCCN2S(=O)(=O)c2ccc(C)cc2)cc1 (stereo unspecified)	none
COc1cccc(/C=N/NC(=O)CCn2c3ccccc3c3ccccc32)c1	CHOP inhibitor 89.1
CN1CCN(c2cc(=O)n(C3CCCCC3)c(=O)[nH]2)CC1	none
CCCN1Cc2cccc(C(=O)Nc3ccc(-c4nc5ccccc5[nH]4)cc3)c2C1=O	CHOP inhibitor 75.3
O=C(NC12CC3CC(CC(C3)C1)C2)c1ccc(=O)oc1	none
CC1=CC(=O)c2c(O)ccc(O)c2C1=O	CHOP inhibitor 105.8
CCN(Cc1ccncc1)C(=S)NCc1ccccc1	none
COCC(C)N=C1NN=C(c2cccs2)C(CC(=O)O)S1 (stereo unspecified)	none
O=C(/C=C/c1cccs1)N1CCC2(CC1)Oc1ccc(Cl)cc1C(=O)C21CC(c2cccnc2)=NO1 (stereo unspecified)	none (no result: S1P4 antagonist, S1P4 ag, Hsp70 act)
COc1ccc(N=C2C(=O)N3c4c(cccc42)C(C)=CC3(C)C)cc1	CHOP inhibitor 79
CNC(=O)C1=C(C)Nc2nc3ccccc3n2C1c1ccc(F)cc1 (stereo unspecified)	none (no result: Hsp70 act)
O=c1cc(Nc2ccc3c(c2)OCO3)[nH]c(=O)n1-c1ccc(Br)cc1	CHOP inhibitor 76.6
O=C1Cc2ccccc2Sc2cc(OCCCN3CCCCC3)ccc21	none
Cn1c(-c2c(N)n(-c3ccccc3)c3nc4ccccc4nc23)nc2ccccc21	CHOP inhibitor 73.9
S=C(Nc1ccc(Oc2ccccc2)cc1)NC1CCCCC1	CHOP inhibitor 75.2
O=C(CN1C(=O)/C(=C\C=C\c2ccccc2)SC1=S)Nc1ccc(F)cc1	CHOP inhibitor 88.6
COc1ccc(Nc2nc(OC)nc(N3CCN(c4ccc(OC)cc4)CC3)n2)cc1	CHOP inhibitor 77.3
CCOC(=O)Cn1c2ccccc2c2nc3ccccc3nc21	CHOP inhibitor 93
CCCCOc1ccc(/C=C/C(=O)Nc2ccc(C(N)=O)cc2)cc1	none
O=C1C2C(c3ccccc3)=NN(c3ccccc3)C2C(=O)N1c1ccccc1 (stereo unspecified)	CHOP inhibitor 73
CN(C)CCCN(C(=O)c1cccs1)c1nc(-c2ccccc2)cs1	none
COc1ccc(C(=O)NC2CCN(C(=S)Nc3ccccc3C)CC2)cc1	none
CCCOc1ccc(S(=O)(=O)NCc2ccc(OC)cc2)cc1	CHOP inhibitor 80
Cc1cc(C)cc(C(=O)O/N=C(\N)c2ccc(Br)cc2)c1	CHOP inhibitor 72
COc1ccc(CN(C(=O)CN2C(=O)C(C)Oc3ccccc32)C2CCCC2)c(OC)c1 (stereo unspecified)	CHOP inhibitor 71.4
CC(C)CCN1CCN(Cc2ccc(N3CCNC3=O)cc2)CC1CCO (stereo unspecified)	none
CCOC(=O)c1c(NC(=O)CSc2nnc(-c3cccnc3)o2)sc(C(C)=O)c1C	none
CCCCCCCCn1cnc2c(N)c(C)c(C)cc21	CHOP inhibitor 81.0
CCOc1ccccc1NC(=O)CN(c1cc(C)cc(C)c1)S(=O)(=O)c1c(C)noc1C	CHOP inhibitor 72.2
O=C(CCN1C(=O)/C(=C/C=C/c2ccccc2)SC1=S)Nc1nc2ccccc2s1	none
Cc1ccc(N2CCN(c3ccc(C)cc3)C2c2cccnc2)cc1	CHOP inhibitor 76
COc1ccc(N2CCN(c3ncnc4c3cnn4-c3ccc(C)cc3C)CC2)cc1	CHOP inhibitor 74
Cc1nc(C)c(C(=O)C2=C(O)C(=O)N(CCN(C)C)C2c2ccccc2)s1 (stereo unspecified)	none
COCc1ccc(O)c2ncccc12	CHOP inhibitor 82.1
CCc1ccc(Nc2nc(N)nc(CSc3nc4ccccc4s3)n2)cc1	CHOP inhibitor 73
CCSC1=N/C(=C\c2ccc3c(c2)OCO3)C(=O)S1	CHOP inhibitor 73.6
CCOC(=O)c1oc2ccc(S(=O)(=O)n3nc(-c4ccccc4)cc3N)cc2c1C	CHOP inhibitor 85
